Measurements published in PubChem BioAssay AID1159580 (chemical genetic matrix, 2015).
Screen size: about 5,500 compounds; about 2,000 (36%) were called active. Roughly 18% stayed inconclusive and do not appear here. Rule as the data show it: active = normalized growth mostly below about 0.91 (no sharp cut-off); inconclusive = no clear call, values can overlap the other calls; inactive = mostly above about 0.92. This is one part of the list.

Assay: chemical genetic growth profiling, strain panel (AID 1159580);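 also: tested at 20 µM; growth read once vehicle control cultures reached saturation at 30 °C; 1 = growth at the plate median or of vehicle wells; lower values mean less growth of the strain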
Conditions: growth OD
[1] = S. cerevisiae deletion strains, locus YAL013W, strain DEP1, active compounds read low
[2] = S. cerevisiae deletion strains, locus YBR229C, strain ROT2, active compounds read low
[3] = S. cerevisiae deletion strains, locus YDL101C, strain DUN1, active compounds read low
[4] = S. cerevisiae deletion strains, locus YDR150W, strain NUM1, active compounds read low
[5] = S. cerevisiae deletion strains, locus YEL061C, strain CIN8, active compounds read low
[6] = S. cerevisiae deletion strains, locus YGR078C, strain PAC10, active compounds read low
[7] = S. cerevisiae deletion strains, locus YHR030C, strain SLT2, active compounds read low
[8] = S. cerevisiae deletion strains, locus YHR087W, strain rtc3, active compounds read low
[9] = S. cerevisiae deletion strains, locus YJR043C, strain POL32, active compounds read low
[10] = S. cerevisiae deletion strains, locus YJR075W, strain HOC1, active compounds read low
[11] = S. cerevisiae deletion strains, locus YLR039C, strain RIC1, active compounds read low
[12] = S. cerevisiae deletion strains, locus YLR058C, strain SHM2 (second series), active compounds read low
[13] = S. cerevisiae deletion strains, locus YLR085C, strain ARP6, active compounds read low
[14] = S. cerevisiae deletion strains, locus YLR262C, strain YPT6, active compounds read low
[15] = S. cerevisiae deletion strains, locus YML094W, strain GIM5, active compounds read low
[16] = S. cerevisiae deletion strains, locus YMR219W, strain ESC1, active compounds read low
[17] = S. cerevisiae deletion strains, locus YMR263W, strain SAP30, active compounds read low
[18] = S. cerevisiae deletion strains, locus YMR307W, strain GAS1, active compounds read low
[19] = S. cerevisiae deletion strains, locus YNL153C, strain GIM3, active compounds read low
[20] = S. cerevisiae deletion strains, locus YNL298W, strain CLA4 (second series), active compounds read low
[21] = S. cerevisiae deletion strains, locus YNL322C, strain KRE1, active compounds read low
[22] = S. cerevisiae deletion strains, locus YNR030W, strain Alg12, active compounds read low
[23] = S. cerevisiae deletion strains, locus YPL055C, strain LGE1, active compounds read low
[24] = S. cerevisiae deletion strains, locus YPL241C, strain CIN2, active compounds read low
[25] = S. cerevisiae deletion strains, locus YPR135W, strain CTF4, active compounds read low

Measured: normalized growth

O=C(CSc1ccc(C(F)(F)F)cn1)N1CCc2c([nH]c3ccccc23)C1C(F)(F)F (stereo unspecified)
inactive: [1] 1 | [2] 0.995 | S. cerevisiae deletion strains, locus YCL061C, strain MRC1, active compounds read low 1.01 | [3] 1 | [4] 1.02 | [5] 0.959 | [6] 0.984 | [7] 1.01 | [8] 0.974 | S. cerevisiae deletion strains, locus YJL187C, strain SWE1, active compounds read low 1.02 | [9] 1.01 | [10] 0.965 | [11] 0.999 | [12] 1.01 | [13] 1 | [14] 0.982 | [15] 0.997 | [16] 1.01 | [17] 1.01 | [18] 0.935 | [19] 0.998 | [20] 1.01 | [21] 0.991 | [22] 0.916 | S. cerevisiae deletion strains, locus YOL006C, strain TOP1, active compounds read low 1.08 | [23] 0.954 | [24] 0.936 | [25] 0.907

O=C(O)COCC(=O)N1CCc2c([nH]c3ccccc23)C1C(F)(F)F (stereo unspecified)
active: [13] 1.33 [resistant]
inactive: [1] 1.01 | [2] 0.998 | [3] 1.02 | S. cerevisiae deletion strains, locus YDL134C, strain PPH21, active compounds read low 1.01 | [4] 0.949 | [5] 1.01 | [6] 1.03 | [7] 1.06 | [8] 1.01 | [9] 1.02 | [10] 1.06 | S. cerevisiae deletion strains, locus YKL190W, strain CNB1, active compounds read low 1.03 | [11] 1.03 | [12] 1.02 | [14] 0.998 | [15] 1.04 | [16] 1 | [17] 0.954 | [18] 1.24 | [19] 1.01 | [20] 1.05 | [21] 1.02 | [22] 1.06 | [23] 0.961 | [24] 1.07 | [25] 1.05 | S. cerevisiae strains, strain wild type, active compounds read low 1.02
